Data published in PubChem BioAssay (EPA / NIEHS).
Active and inactive are the calls of the source. How the source made its calls: active means hit-call score of the fitted dose curve at least 0.9, where 1 is the maximum; inactive means score below 0.9.

Assay: ATG_EGR_CIS: Attagene CIS-FACTORIAL HepG2 Assay for human Early Growth Response 1 (EGR1) (AID 2282938)
Conditions: HepG2 Attagene CIS-FACTORIAL EGR reporter mRNA; actives raise or lower the signal
Experimental: ATG_CIS is a cell-based, multiplexed-readout assay that uses HepG2, a human liver cell line, with measurements taken at 24 hours after chemical dosing in a 24-well plate.ATG_EGR_CIS is one of 52 assay component(s) measured or calculated from the ATG_CIS assay. It is designed to make measurements of mRNA induction, a form of inducible reporter, as detected with fluorescence intensity signals by Reverse transcription polymerase chain reaction (RT-PCR) and Capillary electrophoresis technology.Data from the assay component ATG_EGR_CIS was analyzed into 1 assay endpoint. This assay endpoint, ATG_EGR_CIS, was analyzed with bidirectional fitting relative to DMSO as the negative control and baseline of activity. Using a type of inducible reporter, measures of mRNA for gain or loss-of-signal activity can be used to understand the reporter gene at the transcription factor-level as they relate to the gene EGR1. Furthermore, this assay endpoint can be referred to as a primary readout, because this assay has produced multiple assay endpoints where this one serves a reporter gene function. To generalize the intended target to other relatable targets, this assay endpoint is annotated to the dna binding intended target family, where the subfamily is zinc finger.
Human liver HepG2 cells are transiently transfected with multiple reporter transcription units (MRTUs) in 6-well plates using FuGene 6 reagent (Roche; 3 ml FuGene/1 mg DNA). The MRTU constructs are regulated by a cis-regulating element (promoter). […] A major difference between the CIS and TRANS system is that in CIS activities of endogenous TFs are measured, whereas the TRANS assay evaluates changes in activities of exogenous, chimeric NR-Gal4 proteins. […] At the end of 24 hour incubation, total RNA was isolated using TriZol reagent (Invitrogen). The isolated RNA is then reverse-transcribed using oligo(dT) primer and Mo-MLV reverse transcriptase (Invitrogen) with DNAse I (Ambion) treatment for 30 min. The one-tenth of the produced cDNA was amplified by PCR using Taq DNA polymerase (Invitrogen) and two reporter sequence-specific primers. The PCR products were fluorescently labeled by primer extension with 6-arboxyfluorescein (6-FAM) 5'-labeled reporter sequence-specific primer (2 min at 95 C, 20 s at 68 C and 10 min at 72 C) and these products were digested with 5U of HpaI (New England Biolabs) for 2h at 37 C. The fragments were purified using Qiaquick PCR columns (Qiagen), analyzed on an ABI 3130xL genetic analyzer (Applied Biosystems) with peak positions identified by using a set of X-rhodamine (ROX)-labeled MapMarker1000 molecular weight standards (BioVentures). The raw capillary electrophoresis data was processed using Attagraph software (Attagene).

Row | SMILES | outcome | AC50
1 | CC(=O)OC(C)(C)Cc1ccccc1 | inactive | 
2 | CC[N+](CC)(CC(=O)Nc1c(C)cccc1C)Cc1ccccc1 | inactive | 
3 | CCCCCCCC#N | inactive | 
4 | c1ccc2c(c1)Oc1ccccc1S2 | inactive | 
5 | COc1ccc2ccccc2c1 | inactive | 
6 | CCO[Si](CCCN)(OCC)OCC | inactive | 
7 | CCCCNC(N)=O | inactive | 
8 | Cc1ccnc(N)c1 | inactive | 
9 | CCC(C)NC(N)=O (stereo not given) | inactive | 
10 | C=C1CC[C@H]2C[C@@H]1C2(C)C | inactive | 
11 | C=CCOCC(CC)(CO)COCC=C | inactive | 
12 | OCCc1ccccn1 | inactive | 
13 | O=C(Oc1ccccc1)c1ccccc1 | inactive | 
14 | O=C(C(=O)c1ccccc1)c1ccccc1 | inactive | 
15 | CC(C)CC(=O)CC(C)C | inactive | 
16 | Clc1ccc(Sc2cc(Cl)c(Cl)cc2Cl)cc1 | inactive | 
17 | O=C(O)c1ccccc1C(=O)O | inactive | 
18 | CC=CC(=O)O | inactive | 
19 | CCOC(=O)CC(=O)OCC | inactive | 
20 | CC[N+](CC)(CC(=O)Nc1c(C)cccc1C)Cc1ccccc1 (tested in a mixture with another compound) | inactive | 

Row | SMILES | outcome | AC50
21 | CC1=C(CC(=O)O)c2cc(F)ccc2/C1=C\c1ccc(S(C)=O)cc1 (stereo not given) | inactive | 
22 | Cc1cc(O)cc(C)c1Cl | inactive | 
23 | CCc1cc(C(N)=S)ccn1 | inactive | 
24 | COc1ccccc1OCC(O)CO (stereo not given) | inactive | 
25 | Cc1cc(C)c(S(=O)(=O)O)cc1N=Nc1cc(S(=O)(=O)O)c2ccccc2c1O | inactive | 
26 | CC(=O)c1nccs1 | inactive | 
27 | O=C(CC(C(=O)OC1CCCCC1)S(=O)(=O)O)OC1CCCCC1 (stereo not given) | inactive | 
28 | CC(=O)Nc1c(I)c(NC(C)=O)c(I)c(C(=O)O)c1I | inactive | 
29 | O=[N+]([O-])c1ccc2nc[nH]c2c1 | inactive | 
30 | COC(=O)c1ccccc1 | inactive | 
31 | CCCCCCC1CCC(=O)O1 (stereo not given) | inactive | 
32 | Cc1ccccc1S(=O)(=O)O | inactive | 
33 | O=C(c1ccccc1)c1ccccc1O | inactive | 
34 | O=C(O)c1nc(Cl)c(Cl)c(Cl)c1Cl | inactive | 
35 | Oc1ccc(Cl)cc1C1CCCC1 |  | 54.7 µM (active)
36 | CC1=NN(c2cc(Cl)c(S(=O)(=O)O)cc2Cl)C(=O)C1N=Nc1ccc(S(=O)(=O)O)cc1 (stereo not given) | inactive | 
37 | CCC(=O)OCc1ccc(OC)cc1 | inactive | 
38 | CCCCCC[C@@H](O)C/C=C\CCCCCCCC(=O)O | inactive | 
39 | CN(C)CCCN1c2ccccc2CCc2ccc(Cl)cc21 | inactive | 
40 | C=CN1CCCCCC1=O | inactive | 
